Only some compounds are listed: those with a hit (about 4.6% of all), similar ones and a draw of the others.
ADAM17 inh = inhibitors of human ADAM17; P78536; recombinant ADAM17, EDANS/DABCYL FRET peptide cleavage; inhibition, % at 6.95 µM; actives 0.83% (n = 370,000); AID 720648;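 active = inhibition above the mean of compounds lying between control limits plus 3 SD, set per campaign, cut at about 8.5% in these data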;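 also: 0% = DMSO-only wells as the low control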
FAS TE block = FAS thioesterase (human) inhibition; P49327; recombinant FAS-TE, OMFH fluorogenic substrate, fluorescence endpoint; inhibition, % at 15 µM; actives 0.67% (n = 360,000); AID 602261;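 active = compounds whose normalised, plate-corrected inhibition of enzyme fluorescence in the single-dose primary screen is 50% or more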;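 also: 0% = DMSO with enzyme and 100% = substrate without enzyme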
ADAM10 inh = inhibits human ADAM10; recombinant ADAM10, EDANS/DABCYL FRET peptide cleavage, 3 h; inhibition, % at 7 µM; actives 0.62% (n = 370,000); AID 720582;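 active = inhibition above a per-campaign cutoff equal to the mean of compounds falling between control-based bounds plus 3 SD, cut at about 20% in these data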;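 also: 0% = DMSO wells while the 100% control is not disclosed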
Target sequence (O14672 214-748 limits assumed): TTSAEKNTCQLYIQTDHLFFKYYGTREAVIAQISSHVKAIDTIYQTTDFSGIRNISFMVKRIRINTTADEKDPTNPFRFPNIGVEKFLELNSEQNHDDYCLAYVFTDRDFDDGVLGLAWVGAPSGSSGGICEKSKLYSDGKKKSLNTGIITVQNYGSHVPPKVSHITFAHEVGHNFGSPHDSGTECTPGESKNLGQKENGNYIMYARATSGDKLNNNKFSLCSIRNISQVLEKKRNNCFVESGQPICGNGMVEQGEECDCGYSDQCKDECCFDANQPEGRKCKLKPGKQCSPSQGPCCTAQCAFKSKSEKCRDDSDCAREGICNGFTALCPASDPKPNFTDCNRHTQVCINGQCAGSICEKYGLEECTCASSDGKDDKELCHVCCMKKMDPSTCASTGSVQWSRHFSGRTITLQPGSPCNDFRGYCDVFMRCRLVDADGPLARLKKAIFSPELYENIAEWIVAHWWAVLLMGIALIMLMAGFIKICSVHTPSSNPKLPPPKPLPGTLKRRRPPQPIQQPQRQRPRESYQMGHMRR
KLK7 zymogen act = activates the human kallikrein-7 zymogen; P49862; purified proKLK7, EDANS-DABCYL substrate fluorescence; 100% is mature enzyme control, 0% vehicle; activation, % at 7 µM; actives 0.9% (n = 370,000); AID 652039;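 active = activation above the mean of all tested compounds plus 3 SD, computed per campaign excluding outliers beyond control limits, cut at about 13% in these data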
GRIN3A LBD mod = modulates the human NR3A ligand-binding domain | NR3A LBD differential scanning fluorimetry, Tm shift; 0% = protein alone, 100% = glycine-bound protein | Tm shift relative to glycine control, % at 25 µM | actives 2.5% (n = 340,000) | AID 1259313;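 active = melting temperature shift of at least 10% of the positive control shift, at one fixed dose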
Active calls of the source: *.

What do the screens show for `COC(=O)N1C[C@H](OCc2cn(-c3cc(Cl)cc(Cl)c3)nn2)[C@H](OCc2cn(-c3cc(Cl)cc(Cl)c3)nn2)C[C@@H]1c1ccccc1Br`?
ADAM17 inh: -1.2; ADAM10 inh: 0.9; KLK7 zymogen act: 1.0

Results for N#Cc1ccc(Cn2ccc3ccc(-c4ccc5ccn(C(=O)C6CCC6)c5c4)cc32)cc1 ?
ADAM17 inh: -10.0; ADAM10 inh: -43.6; KLK7 zymogen act: -6.3

How did CC1(C)CC[C@]2(C(=O)O)CC[C@]3(CO)C(=CCC4[C@@]5(C)C[C@H](O)[C@H](O)[C@@](C)(C(=O)O)C5CC[C@]43C)[C@@H]2C1 (stereo partly specified) do in these assays?
ADAM17 inh: -1.5; FAS TE block: -5.0; ADAM10 inh: 0.9; KLK7 zymogen act: -0.4; GRIN3A LBD mod: 14.3*

Results for Cc1cccc(N=Nc2c(N)n[nH]c2-c2ccc(Cl)cc2)c1 ?
ADAM17 inh: 7.3; FAS TE block: 21.7; ADAM10 inh: 10.1; KLK7 zymogen act: 0.1; GRIN3A LBD mod: 34.4*

Results for Cc1ccc(C(=O)Nc2ccc(NC(=O)c3cccs3)cc2)cc1[N+](=O)[O-] ?
ADAM17 inh: 0.8; FAS TE block: -2.9; ADAM10 inh: 2.6; KLK7 zymogen act: -0.7; GRIN3A LBD mod: 29.5*

Results for Nc1nonc1-n1nnc(C(=O)N/N=C/c2cccc(O)c2)c1CN1CCCC1 ?
ADAM17 inh: -1.9; FAS TE block: -4.7; ADAM10 inh: -7.1; KLK7 zymogen act: 0.6; GRIN3A LBD mod: 11.9*

What do the screens show for `CCSC1=NSC2=NC(=O)/C(=C\c3coc4ccccc4c3=O)C(=N)N12`?
ADAM17 inh: -22.7; FAS TE block: -73.0; ADAM10 inh: -71.2; KLK7 zymogen act: -2.3; GRIN3A LBD mod: 10.9*

What do the screens show for `COc1cc(/C=C2/C(=O)N(c3cccc(Br)c3)N=C2C)cc(OC)c1O`?
ADAM17 inh: 0.4; FAS TE block: -6.0; ADAM10 inh: 6.2; KLK7 zymogen act: 1.1; GRIN3A LBD mod: 14.7*

What do the screens show for `COc1ccc2[nH]c(C)c(CCNc3ccc(C(F)(F)F)cc3[N+](=O)[O-])c2c1`?
ADAM17 inh: 3.6; FAS TE block: 26.0; ADAM10 inh: 2.6; KLK7 zymogen act: 0.5; GRIN3A LBD mod: 19.1*

What do the screens show for `O=c1nc(-c2ccccc2)c2ccccc2[nH]1`?
ADAM17 inh: -53.6; FAS TE block: -4.5; ADAM10 inh: -157.1; KLK7 zymogen act: 9.1; GRIN3A LBD mod: 12.3*

Results for CC(C)n1nccc1N(Cc1ccc(Br)cc1)S(=O)(=O)c1ccccc1 ?
ADAM17 inh: 2.7; FAS TE block: 24.6; ADAM10 inh: 14.8; KLK7 zymogen act: 0.1; GRIN3A LBD mod: -1.2

Results for Clc1cccc(CN2CCN(c3ncc(Cc4ccccc4)cn3)CC2)c1Cl ?
ADAM17 inh: -3.3; ADAM10 inh: -9.2; KLK7 zymogen act: 1.3

What do the screens show for `COc1ccc(NC(=O)c2ccc(-c3ccc([N+](=O)[O-])cc3)o2)cc1`?
ADAM17 inh: 3.3; FAS TE block: 27.7; ADAM10 inh: 4.6; KLK7 zymogen act: 0.9; GRIN3A LBD mod: 24.9*

Results for COC(=O)c1ccc(N=NN2CCCCCC2)cc1 ?
ADAM17 inh: -1.3; FAS TE block: 12.1; ADAM10 inh: -8.7; KLK7 zymogen act: -0.2; GRIN3A LBD mod: 17.5*

How did Cc1nn2c(N3CCN(C)CC3)cc(C(C)(C)C)nc2c1-c1ccccc1 do in these assays?
ADAM17 inh: -9.8; FAS TE block: 25.5; ADAM10 inh: -28.7; KLK7 zymogen act: -13.8; GRIN3A LBD mod: -0.7

How did CCCCCCCCCCNC(=O)C(=O)Nc1ccccn1 do in these assays?
FAS TE block: -2.5; GRIN3A LBD mod: 12.2*

Results for O=C(NCCC1=CCCCC1)C(=O)NCC(c1ccco1)N1CCN(c2ccc(F)cc2)CC1 (stereo unspecified) ?
ADAM17 inh: -2.0; FAS TE block: 1.7; ADAM10 inh: 6.8; KLK7 zymogen act: -0.3; GRIN3A LBD mod: 10.0*

Results for CCOC(=O)c1oc2c(CN3CCN(C)CC3)c(O)ccc2c(=O)c1-c1ccccc1OC ?
ADAM17 inh: 0.7; FAS TE block: -6.6; ADAM10 inh: 3.1; KLK7 zymogen act: 4.9; GRIN3A LBD mod: 1.9

Results for COc1ccccc1C(=O)Nc1nnc(S(=O)(=O)N2CCC(C)CC2)s1 ?
ADAM17 inh: 5.8; FAS TE block: 9.0; ADAM10 inh: 10.7; KLK7 zymogen act: 0.6; GRIN3A LBD mod: -5.8

What do the screens show for `Nc1nc(F)nc2c1ncn2[C@@H]1O[C@H](COP(=O)(O)O)[C@@H](O)[C@@H]1O`?
ADAM17 inh: -1.4; ADAM10 inh: -6.7; KLK7 zymogen act: -0.3

How did CC(=O)Nc1ccc(/C=C/c2nc3ccccc3o2)cc1 do in these assays?
ADAM17 inh: -18.0; FAS TE block: 1.0; ADAM10 inh: -40.3; KLK7 zymogen act: 3.1; GRIN3A LBD mod: 7.1
